Activity calls are given as the source filed them.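 Rule for the calls: active = compound raising the membrane signal above positive-control mean plus 3 SD in both repeats, and a primary screen hit; inactive = the rest.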
target: Short transient receptor potential channel 6 (Mus musculus) (UniProt Q61143); assay: TRPC6 potentiation by TRPC4 potentiator hits, confirmation, selectivity assay for TRPC4 potentiator project, HEK293 cells, membrane potential dye, duplicate (AID 434952); settings: HEK293 TRPC6, membrane potential dye fluorescence, at 10 µM, maximal acetylcholine added after compound
Sequence (Q61143 whole entry, looked up): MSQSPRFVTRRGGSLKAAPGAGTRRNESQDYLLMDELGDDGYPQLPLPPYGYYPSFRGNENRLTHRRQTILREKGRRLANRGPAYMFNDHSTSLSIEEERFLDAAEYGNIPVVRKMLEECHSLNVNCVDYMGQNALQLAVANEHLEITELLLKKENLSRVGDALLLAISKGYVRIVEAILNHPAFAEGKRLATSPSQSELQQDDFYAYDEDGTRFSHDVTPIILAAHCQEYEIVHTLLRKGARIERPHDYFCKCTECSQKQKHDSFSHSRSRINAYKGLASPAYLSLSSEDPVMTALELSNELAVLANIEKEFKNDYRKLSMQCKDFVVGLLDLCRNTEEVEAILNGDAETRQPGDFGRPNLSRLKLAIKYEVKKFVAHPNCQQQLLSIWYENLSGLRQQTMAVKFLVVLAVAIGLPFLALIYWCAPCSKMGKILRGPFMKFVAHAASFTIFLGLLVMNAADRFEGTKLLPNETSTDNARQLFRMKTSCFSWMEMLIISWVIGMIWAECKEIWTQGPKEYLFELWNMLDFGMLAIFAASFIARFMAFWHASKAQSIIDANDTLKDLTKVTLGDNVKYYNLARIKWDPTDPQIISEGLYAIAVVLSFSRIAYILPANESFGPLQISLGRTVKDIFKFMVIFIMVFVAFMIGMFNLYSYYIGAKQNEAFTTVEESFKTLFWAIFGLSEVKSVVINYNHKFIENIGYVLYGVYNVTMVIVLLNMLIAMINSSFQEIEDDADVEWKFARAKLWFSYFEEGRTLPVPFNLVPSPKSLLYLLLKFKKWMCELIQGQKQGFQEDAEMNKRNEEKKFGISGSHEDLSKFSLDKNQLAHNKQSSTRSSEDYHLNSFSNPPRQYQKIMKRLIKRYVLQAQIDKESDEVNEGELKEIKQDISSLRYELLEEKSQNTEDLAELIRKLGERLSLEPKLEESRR

Structure (SMILES)	outcome
CC(=O)c1ccc2c(c1)N(C)c1ccccc1S2	inactive
CCOC(=O)C1CCN(CC(O)COc2ccc(C(C)(C)C)cc2)CC1 (stereo unspecified)	inactive
CC(C)C1=Nc2cccc3cccc(c23)N1	inactive
Cc1cccc2nc(CSc3ccc(Cl)cc3)cn12	inactive
O=C(NC1CCCCC1)N1CCN(C(c2ccccc2)c2ccccc2)CC1	inactive
COc1cc(CNC2CCCC2)c(Br)cc1OCc1ccccc1	inactive
COc1ccc(Nc2cc(C)nc3ccc(OC)cc23)cc1	inactive
Cc1ccc(NC(=S)N(CCCN(C)C)Cc2cc3cc4c(cc3[nH]c2=O)OCO4)c(C)c1	inactive
COc1ccc(CN2CCN(Cc3ccc(C(F)(F)F)cc3)CC2)c(OC)c1	inactive
Cn1cc(CNCC2CCCO2)c(-c2ccc(Oc3ccccc3)cc2)n1 (stereo unspecified)	inactive
CCCCCCCCCCCCOC(=O)C[N+](C)(C)C	inactive
CN(C)CCCN(C(=O)c1ccc(S(=O)(=O)N2CCCC2)cc1)c1nc2c(F)cc(F)cc2s1	inactive
C=C(c1ccc(O)cc1)c1ccc(O)cc1	inactive
C/C(N)=C(/C#N)C(=O)COC(=O)CC12CC3CC(CC(C3)C1)C2	inactive
Cc1cccc2cc(CN(CCCN(C)C)C(=S)NCCc3ccccc3)c(=O)[nH]c12	inactive
Nc1cc(C(F)(F)F)ccc1Nc1ccccc1	inactive
CCC(C)NC(C(=O)Nc1ccc(Cl)c([N+](=O)[O-])c1)c1ccccc1 (stereo unspecified)	inactive
COCCn1c(SCc2cccc([N+](=O)[O-])c2)nc2ccccc2c1=O	inactive
O=C(Nc1cccc(Cl)c1)N1CCN2C(=O)c3ccccc3C12c1ccccc1 (stereo unspecified)	inactive
CC(C)n1c(NCc2c[nH]c3ccccc23)nc2ccccc21	inactive
Cc1nn(-c2ccccc2)c2[nH]c(C(F)(F)F)cc(=O)c12	inactive
